Inconclusive results are not listed. The source made the active and inactive calls. The calls were made as follows, unless noted: active = hit-call score of the fitted dose curve at least 0.9, where 1 is the maximum; inconclusive = response in the unintended direction; inactive = score below 0.9.
Tests used:
[1] = Tanguay_ZF_120hpf_CIRC_legacy: (Legacy) Oregon State University Tanguay Lab 120 Hour Post-fertilization zebrafish Assay for Circulatory Malformation (AID 2283651)
Outline: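 Static exposure, 6–120 hpf, 28C, sealed and dark; one dechorionated 5D embryo/well; DMSO 0.64% v/v final. Binary circulation endpoint by brightfield; dead embryos not scored.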

[2] = Tanguay_ZF_120hpf_SWIM_legacy: (Legacy) Oregon State University Tanguay Lab 120 Hour Post-fertilization zebrafish Assay for Swim Bladder Malformation (AID 2283654);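 also: swim bladder malformation in each larva scored yes or no under brightfield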
Outline: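 Tropical 5D embryos dechorionated at 4 hpf; 1 embryo/well from 6 hpf; static, sealed, dark exposure at 28C until 120 hpf; final DMSO 0.64%; 5uM trimethyltin chloride positive control; swim bladder defect recorded yes/no; dead embryos not scored.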

[3] = Tanguay_ZF_120hpf_TRUN_legacy: (Legacy) Oregon State University Tanguay Lab 120 Hour Post-fertilization zebrafish Assay for Truncated Body (AID 2283655)
Outline: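 Whole-embryo zebrafish screen: dechorionated 5D embryos, static exposure 6–120 hpf, 28C, sealed foil-covered plates, 0.64% DMSO. Binary truncation call; gain of signal versus DMSO baseline.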

[4] = Tanguay_ZF_120hpf_NC_legacy: (Legacy) Oregon State University Tanguay Lab 120 Hour Post-fertilization zebrafish Assay for Notochord and Tail Malformation (AID 2283656)
Outline: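 Binary notochord-distortion calls, made by brightfield inspection, form the read-out; activity is fitted in the positive direction against DMSO. Exposure ran statically from 6 to 120 hpf at 28C with 0.64% DMSO.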

[5] = test system: Thyroperoxidase (TPO), gene 54314; experiment: CCTE_Simmons_AUR_rTPO: CCTE's Amplex UltraRed Assay for Thyroperoxidase (TPO) Inhibition, Simmons Lab (AID 2283662);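 also: potency for loss of signal meaning inhibition of peroxidase activity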
Outline: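 Cell-free peroxidase activity assay using rat thyroid gland microsomes with excess H2O2 (300 uM) and 25 uM Amplex UltraRed. Compounds tested from 5 nM to 87.5 uM; fluorescence measured after 30 min at 37C, analysed relative to DMSO baseline.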

[6] = CCTE_Simmons_CellTiterGLO_HEK293T: Viability Assessment in CCTE's Assays for Thyroperoxidase (TPO) Inhibition, Simmons Lab (AID 2283665);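 as to AC50: cells exposed to compound for 24 h before readout; actives reduce ATP signal below DMSO vehicle meaning cytotoxicity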
Outline: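 Luminescent ATP readout (CellTiter-Glo, 20 min at room temperature) after 24 hr exposure of HEK293T cells to 5 nM–87.5 uM final compound; signal loss relative to DMSO vehicle indicated cytotoxicity; dichlone titrated as positive control.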

[7] = Tanguay_ZF_120hpf_TR_legacy: (Legacy) Oregon State University Tanguay Lab 120 Hour Post-fertilization zebrafish Assay for Touch Response (AID 2283667)
Outline: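 Binary touch-response call at 120 hpf, analysed as gain of signal versus DMSO baseline. Wild-type 5D larvae, static exposure at 28C, 0.64% DMSO final; 5uM trimethyltin chloride as positive control.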

[8] = CEETOX_H295R_MTT_cell_viability: Viability Assessment in the CeeTox HT-H295R MTT Assay (AID 2283718; active = hit-call score of the fitted dose curve at least 0.9, where 1 is the maximum; inactive = score below 0.9)
Outline: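 Human H295R adrenal cells, prestimulated 48 h with 10 uM forskolin, were exposed 48 h to chemicals in 0.1% DMSO. Viability was measured in the same wells by MTT (0.5 mg/ml, 4 h, 37 C), absorbance 570/650 nm, as percent of controls.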

[9] = Tanguay_ZF_120hpf_ActivityScore_legacy: (Legacy) Oregon State University Tanguay Lab 120 Hour Post-fertilization zebrafish Assay Score for Activity (AID 2283742)
Outline: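 Dechorionated 5D embryos, one per well, static exposure 6–120 hpf, 28C, sealed and dark; final DMSO 0.64% (vol/vol). Brightfield binary scoring of mortality plus 18 endpoints; gain-of-signal fit versus DMSO baseline.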

[10] = CCTE_Padilla_ZF_144hpf_TERATOSCORE: (Legacy) CCTE's 144 Hour Post-fertilization zebrafish Assay Teratoscore, Padilla Lab (AID 2283679; active = hit-call score of the fitted dose curve at least 0.9, where 1 is the maximum; inactive = score below 0.9;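 as to AC50: zebrafish embryos with chorions exposed by immersion from 6-8 hpf to 5 dpf with daily renewal; teratogenicity score from eye scoring of death hatching and malformations at 144 hpf; higher score means more developmental defects relative to DMSO baseline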)
Outline: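 Larvae scored by eye at 144 hpf for death, hatching and malformations after a day in clean Hanks'. Before that, daily-renewed exposure at 80 uM (0.4% DMSO, 26C) from roughly 6-8 hpf through 5 dpf, 4 embryos per chemical.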

[11] = STM_H9_OrnithineISnorm_perc: Stemina devTOX quickPredict H9 human embryonic stem cell (hESC)-based Assay for Ornithine (ORN) Metabolite Biomarker, Normalized (AID 2283712; active = hit-call score of the fitted dose curve at least 0.9, where 1 is the maximum; inactive = score below 0.9;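 also: ornithine released into spent medium during last day measured by mass spectrometry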)
Outline: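 UPLC-HRMS readout: endogenous ornithine EIC area / 13C-ORN internal standard, then % of 0.1% DMSO median. H9 hESCs (pluripotent), 72h exposure, re-dosed with fresh media q24h; last 24-h spent media, deproteinized in 40% acetonitrile.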

[12] = STM_H9_CystineISnorm_perc: Stemina devTOX quickPredict H9 human embryonic stem cell (hESC)-based Assay for Cystine (CYSS) Metabolite Biomarker, Normalized (AID 2283713; active = hit-call score of the fitted dose curve at least 0.9, where 1 is the maximum; inactive = score below 0.9)
Outline: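 UPLC-HRMS read-out: endogenous cystine peak area in spent medium, normalized to isotope-labeled internal standard and to median of 0.1% DMSO controls. Pluripotent H9 cells, 72h exposure, daily medium/compound replenishment; medium from last 24h sampled.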

[13] = STM_H9_OrnCyssISnorm_ratio: Stemina devTOX quickPredict H9 human embryonic stem cell (hESC)-based Assay for Ornithine (ORN):Cystine (CYSS) Ratio (AID 2283714)
Outline: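 UPLC-HRMS of spent media: ORN/CYSS ratio of internal-standard-normalized percentages, DMSO (0.1%) baseline. Pluripotent H9 hESCs, 72h exposure, daily re-dosing with fresh media; last 24h media collected.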

[14] = test system: Thyroperoxidase (TPO), gene 445522; experiment: CCTE_Simmons_GUA_TPO: CCTE's Guaiacol Assay for Thyroperoxidase (TPO) Inhibition, Simmons Lab (AID 2283750)
Outline: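 Porcine thyroid microsomes (25 ug) in 200mM potassium phosphate, preincubated 30 s at 37C with compound (8 concentrations, 5 nM–87.5 uM) and 35mM guaiacol; 1mM H2O2 starts reaction. Absorbance change at 450nm over first 80 s; loss of signal versus DMSO, three replicates.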

[15] = read-out: kallikrein-3 (KLK3), KLK3 (gene 354); experiment: LTEA_HepaRG_KLK3: Life Technologies and Expression Analysis (LTEA) Assay for kallikrein-3 (KLK3) using HepaRG (AID 2283652; active = hit-call score of the fitted dose curve at least 0.9, where 1 is the maximum; inactive = score below 0.9); settings: mRNA level, 48 h; actives raise or lower the signal
Outline: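 KLK3 transcript levels were measured by TaqMan qRT-PCR with normalisation to three housekeeping genes. HepaRG cultures received chemicals for 48 h at up to 100 uM (half-log, 8 points, 0.5% DMSO vehicle), fitted in both directions against DMSO.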

[16] = read-out: solute carrier (SLC22A6), SLC22A6 (gene 9356); experiment: LTEA_HepaRG_SLC22A6: Life Technologies and Expression Analysis (LTEA) Assay for solute carrier (SLC22A6) using HepaRG (AID 2283653; active = hit-call score of the fitted dose curve at least 0.9, where 1 is the maximum; inactive = score below 0.9); settings: mRNA level, 48 h; actives raise or lower the signal
Outline: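 HepaRG, human liver line; 48 h chemical exposure; 8-pt half-log series from 100 uM in 0.5% DMSO, duplicate wells. Readout: TaqMan qRT-PCR of SLC22A6 mRNA, housekeeping-normalised; bidirectional curve fit vs DMSO baseline.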

[17] = read-out: solute carrier (SLC10A1), SLC10A1 (gene 6554); experiment: LTEA_HepaRG_SLC10A1: Life Technologies and Expression Analysis (LTEA) Assay for solute carrier (SLC10A1) using HepaRG (AID 2283657; active = hit-call score of the fitted dose curve at least 0.9, where 1 is the maximum; inactive = score below 0.9); settings: mRNA level, 48 h; actives raise or lower the signal
Outline: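 HepaRG, 48 h exposure, 8-pt half-log curve from 100 uM in 0.5% DMSO, duplicates. Read-out: TaqMan qRT-PCR of SLC10A1 mRNA, normalized to three housekeeping genes. Gain/loss fit vs DMSO baseline.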

[18] = read-out: matrix metalloproteinase-1 (MMP1), MMP1 (gene 4312); experiment: LTEA_HepaRG_MMP1: Life Technologies and Expression Analysis (LTEA) Assay for matrix metalloproteinase-1 (MMP1) using HepaRG (AID 2283658; active = hit-call score of the fitted dose curve at least 0.9, where 1 is the maximum; inactive = score below 0.9); settings: mRNA level, 48 h; actives raise or lower the signal
Outline: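 MMP1 transcript read by TaqMan qRT-PCR (Fluidigm array) after 48 h chemical exposure of HepaRG cells in serum-free induction medium. Eight-point half-log series, top 100 uM, 0.5% DMSO vehicle. Bidirectional curve fit against DMSO baseline.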

[19] = read-out: Cytochrome P450 (CYP24A1_1), CYP24A1 (gene 1591); experiment: LTEA_HepaRG_CYP24A1_1: Life Technologies and Expression Analysis (LTEA) Assay for Cytochrome P450 (CYP24A1_1) using HepaRG (AID 2283671; active = hit-call score of the fitted dose curve at least 0.9, where 1 is the maximum; inactive = score below 0.9); settings: mRNA level, 48 h; actives raise or lower the signal
Outline: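 Readout is CYP24A1 transcript level by qRT-PCR, normalized to three housekeeping genes, with gain or loss of signal fitted against 0.5% DMSO. Human HepaRG cells received compound for 48 h at up to 100 uM.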

[20] = ArunA_CellTiter_hNC: Viability Assessment in the ArunA Biomedical's Oris Neural Crest (hNC) Cell Migration Assay (AID 2283752)
Outline: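 hNC cells (H9 ESC-derived), 60,000/well, Matrigel, LIF + bFGF medium; 16 h 37C attachment; 72 h compound in test medium; CellTiter Aqueous One read-out; loss-of-signal vs DMSO baseline.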

Measured: AC50

c1ccc(OP(Oc2ccccc2)Oc2ccccc2)cc1
active: [5] 8.68 µM
inactive: [1] | [2] | [3] | [4] | [6] | [7] | [8] | [9]

CCN(CC)c1ccccc1
inactive: [1] | [2] | [3] | [4] | [7] | [9]

CSC(C)(C)C=NO
inactive: [1] | [2] | [3] | [4] | [7] | [9]

c1ccc2c(c1)Nc1ccccc1S2
inactive: [1] | [2] | [4] | [7] | [11] | [12] | [13] | [8] | [9]
active: [5] 15 µM | [6] 9.57 µM | [10] 14.2 µM | [14] 100 µM

CCOS(=O)(=O)OCC
inactive: [1] | [2] | [3] | [4] | [7] | [9]

CCOP(=S)(OCC)SCSCC
inactive: [1] | [2] | [3] | [4] | [7] | [10] | [9]
active: [5] 20.5 µM | [6] 13.6 µM

CC(C)(C)OOC(C)(C)C
inactive: [1] | [15] | [16] | [2] | [3] | [4] | [17] | [18] | [19] | [9]

O=C(O)C1C(C(=O)O)C2(Cl)C(Cl)=C(Cl)C1(Cl)C2(Cl)Cl (centres undefined)
inactive: [1] | [2] | [3] | [4] | [7] | [11] | [12] | [9] | [20]

CCOc1ccc(C(C)(C)COCc2cccc(Oc3ccccc3)c2)cc1
inactive: [1] | [2] | [3] | [4] | [8] | [9]

CCOC(=O)c1ccccc1C(=O)OCC
inactive: [1] | [2] | [3] | [7] | [11] | [12] | [8] | [9]

ClC(Cl)c1ccccc1
inactive: [1] | [2] | [3] | [4] | [7] | [9]
active: [10] 14.7 µM

— PubChem BioAssay (EPA / NIEHS)
